Measurements taken from PubChem BioAssay (NCATS).
Where “and” joins values, the source holds several entries; their conditions need not be identical. Identical values can stand only once. Records with an inconclusive call do not appear. Calls of active or inactive are those of the source. Unless noted, calls follow the shape of the dose curve; as a rule, active = well fitted curve in the direction sought with a large enough effect; inconclusive = small, poorly fitted or top-dose-only effect, or another doubt; inactive = no such curve, though single readings can be large; an effect the other way counts as inactive or inconclusive.

Columns and labels:
[1] = qHTS Assay for Lipid Storage Modulators (AID 1519; calls by dose curve; as to activity change, negative = inhibition: % is scaled to controls: 0 for no effect and ±100 for the full control effect); conditions: Drosophila S3 cells, BODIPY lipid droplet/cell ratio, laser cytometry, cells loaded with oleic acid
In short: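 Cells seeded at 5,000 per well were treated with compounds over a concentration series and loaded with oleic acid (400 uM, as added). Lipid droplet fluorescence (488 nm excitation, 500-530 nm channel) was read by laser-scanning cytometry and normalized to 20 uM Triacsin C.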

[2] = target: Ubiquitin carboxyl-terminal hydrolase 1 (Homo sapiens) (UniProt O94782); assay: Inhibitors of USP1/UAF1: Pilot qHTS (AID 504865);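 also: rhodamine fluorescence freed from ubiquitin-rhodamine substrate followed over time; top concentration of the series differs between compounds; % is scaled to controls: 0 for no effect and ±100 for the full control effect; nearly all actives have a fitted effect of over 35% in size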
Chain of Ubiquitin carboxyl-terminal hydrolase 1 (Homo sapiens) (O94782 whole entry, looked up): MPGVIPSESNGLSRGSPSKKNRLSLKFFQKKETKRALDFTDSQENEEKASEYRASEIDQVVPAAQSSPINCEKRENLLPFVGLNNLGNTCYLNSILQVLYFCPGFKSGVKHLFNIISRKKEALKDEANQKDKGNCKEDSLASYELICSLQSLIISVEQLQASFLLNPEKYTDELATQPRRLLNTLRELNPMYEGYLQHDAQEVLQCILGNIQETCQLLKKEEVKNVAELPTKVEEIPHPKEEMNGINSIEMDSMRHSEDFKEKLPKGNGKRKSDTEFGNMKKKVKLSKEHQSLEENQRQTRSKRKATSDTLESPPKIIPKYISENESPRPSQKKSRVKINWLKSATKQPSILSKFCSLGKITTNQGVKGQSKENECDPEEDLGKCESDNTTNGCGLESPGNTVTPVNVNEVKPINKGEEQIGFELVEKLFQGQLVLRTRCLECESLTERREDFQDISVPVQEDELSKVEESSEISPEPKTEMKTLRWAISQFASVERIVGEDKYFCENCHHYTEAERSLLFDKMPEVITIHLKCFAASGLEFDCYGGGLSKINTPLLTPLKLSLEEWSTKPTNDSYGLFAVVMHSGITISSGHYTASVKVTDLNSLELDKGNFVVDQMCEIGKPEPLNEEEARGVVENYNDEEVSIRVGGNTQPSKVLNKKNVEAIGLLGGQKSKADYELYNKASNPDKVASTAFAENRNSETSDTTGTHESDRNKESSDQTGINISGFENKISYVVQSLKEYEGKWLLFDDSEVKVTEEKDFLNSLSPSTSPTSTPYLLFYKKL
In short: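 Kinetic fluorescence assay: 1nM USP1/UAF1, 15 min compound preincubation, then 150nM Ub-Rho; 480/540 nm.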

[3] = target: Cytochrome P450 3A4 (Homo sapiens) (UniProt P08684); assay: qHTS Assay for Inhibitors and Substrates of Cytochrome P450 3A4 (AID 884); also: nearly all actives have a fitted effect of over 50% in size; also: potency is read from the fitted curve at half-maximal effect; as to activity change, negative = inhibition: % is scaled to controls: 0 for no effect and ±100 for the full control effect
Chain of Cytochrome P450 3A4 (Homo sapiens) (P08684 whole entry, looked up): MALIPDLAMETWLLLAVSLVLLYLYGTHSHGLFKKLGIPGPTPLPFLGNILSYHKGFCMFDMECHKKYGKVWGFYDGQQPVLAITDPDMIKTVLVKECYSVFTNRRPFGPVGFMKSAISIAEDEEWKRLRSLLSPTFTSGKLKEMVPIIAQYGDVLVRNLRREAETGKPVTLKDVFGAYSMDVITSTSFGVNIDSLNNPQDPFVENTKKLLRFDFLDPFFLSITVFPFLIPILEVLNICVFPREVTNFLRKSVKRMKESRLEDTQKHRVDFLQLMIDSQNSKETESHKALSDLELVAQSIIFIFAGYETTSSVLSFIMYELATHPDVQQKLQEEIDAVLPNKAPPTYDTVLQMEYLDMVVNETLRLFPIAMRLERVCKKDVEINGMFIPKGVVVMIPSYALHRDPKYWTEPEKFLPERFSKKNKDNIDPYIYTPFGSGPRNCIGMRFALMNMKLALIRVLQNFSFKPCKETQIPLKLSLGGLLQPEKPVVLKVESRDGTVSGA
In short: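 Luminescent readout of luciferin produced by CYP3A4 (20 nM) dealkylation of Luciferin-PPXE, 25 uM (its KM). NADPH-driven reaction ran 60 min at RT after 10 min compound preincubation; data scaled to 57 uM ketoconazole as 100% inhibition.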

[4] = Confirmation and Secondary Assay for Modulators of Hemoglobin Beta Chain Splicing at IVS2 654 locus (AID 910);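 also: HeLa cells stably carrying EGFP split by mutant beta-globin IVS2-654 intron; per-well total GFP intensity by laser scanning cytometry after 2-day treatment; % of control where 0% means no effect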
In short: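 Readout: per-well total peak green fluorescence (488 nm ex, 500–520 nm em) from objects 5–250 µm, reflecting correct splicing of an EGFP-654 reporter. Compounds were applied for 2 days at 37 °C to overnight-plated HeLa EGFP-654 cells; controls were DMSO and 500 nM IVS2-654 PNA.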

[5] = Confirmation and Secondary Assay for Modulators of Hemoglobin Beta Chain Splicing at IVS2 705 locus (AID 930);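 also: HeLa cells stably expressing the EGFP-705 splicing reporter; GFP fluorescence per well restored by corrected splicing of the IVS2-705 intron in EGFP; % of control where 0% means no effect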
In short: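 HeLa EGFP-705 reporter; 500 cells/well, o/n 37C 5% CO2; cpd 2 d; 488 ex/500-520 em laser scan; total peak GFP intensity/well. Ref: 500 nM […] antisense PNA.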

[6] = target: Cytochrome P450 3A4 (Homo sapiens) (UniProt P08684); assay: qHTS Assay for Activators of Cytochrome P450 3A4 (AID 885); also: nearly all actives have a fitted effect of over 65% in size
In short: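 Activators are scored by enhanced luminescence from CYP3A4 conversion of luciferin-PPXE (25uM, equal to KM) to luciferin, after 60 min at RT with an NADPH-regenerating system.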

[7] = measured here: cell count channel max response
[8] = measured here: lipid channel max response

SMILES | activity change, negative = inhibition ([1]; at 57.5 µM (top of the series)) | max response [1, 7] | max response [1, 8] | Potency [2] | activity change, negative = inhibition ([1]; at 25.7 µM (top of the series)) | Potency [3] | Potency [4] | Potency [5] | Potency [6]
COc1cc(C2c3cc4c(cc3C(O)[C@H]3COC(=O)C23)OCO4)cc(OC)c1OC (stereo partly specified) | 6.7% (inactive) and 5.22% (inactive) | -4.29% and 22% | 2.15% and 29.3% | inactive | – | – | – | – | –
COc1cc2c(c(OC)c1OC)-c1ccc(OC)c(=O)cc1[C@H](NC(C)=O)CC2 | – | -13.6% | -22.5% | inactive | -7.92% (inactive) | – | – | – | –
C[C@]1(C(=O)O)CCC[C@]2(C)c3cc(O)ccc3CC[C@@H]12 | -6.36% (inactive) | -21.1% | -24.8% | inactive | – | inactive | – | – | –
N#Cc1c(Cl)cccc1Cl | 7.12% (inactive) | 9.19% | 14.3% | inactive | – | inactive | inactive | – | –
CNC(=O)Oc1ccccc1OC(C)C | 5.74% (inactive) | 11.3% | 18.3% | inactive | – | – | inactive | inactive | –
CC(C)(O)[C@@H]1C2OC(=O)[C@@H]1[C@]1(O)C[C@H]3O[C@]34C(=O)O[C@H]2[C@]14C | 5.46% (inactive) | 3.27% | 5.39% | inactive | – | – | – | – | –
CCC(=O)Nc1ccc(Cl)c(Cl)c1 | 7.8% (inactive) | 9.78% | 21.3% | inactive | – | 15.8 µM (active) | – | inactive | inactive
CCS(=O)CCSP(=O)(OC)OC (stereo unspecified) | -0.0729% (inactive) | 0.72% | 3.47% | inactive | – | inactive | inactive | – | –
CN1C2CC(OC(=O)C(CO)c3ccccc3)C[C@@H]1[C@H]1OC21 (stereo partly specified) | 7.13% (inactive) | 12.9% | 25.6% | inactive | – | – | – | – | –
CN1C2CC3CC1C(O3)C2O (stereo unspecified) | 1.96% (inactive) | -4.71% | -5.52% | inactive | – | inactive | – | – | –
COP(N)(=O)SC (stereo unspecified) | 4.67% (inactive) | 0.934% | 6.43% | inactive | – | inactive | inactive | inactive | –
C=C[C@H]1CN2CCC1C[C@@H]2C(O)c1ccnc2ccccc12 (stereo partly specified) | 7.24% (inactive) | 20.2% | 27.5% | inactive | – | inactive | – | – | –
CC(=O)CC1CCCCN1 (stereo unspecified) | 4.86% (inactive) | 11.3% | 14.1% | inactive | – | inactive | inactive | inactive | –
CNC(Cc1c[nH]c2ccccc12)C(=O)O (stereo unspecified) | 4.43% (inactive) | 11.7% | 20.5% | inactive | – | inactive | inactive | inactive | –
CN1C2CC(OC(=O)C(CO)c3ccccc3)CC1C(O)C2 (stereo unspecified) | 5.64% (inactive) | 7.52% | 14.4% | inactive | – | inactive | inactive | inactive | –
CC(=O)OC1CCC23C(=O)OC45CCC(C6=CC(=O)OC6)C4(C)CCC2C5CCC3(O)C1 (stereo unspecified) | -4.87% (inactive) | 6.6% | 2.69% | inactive | – | inactive | inactive | inactive | –
